# Measurements reported in the supplement of paper PMC11417369.
# The full ranking holds about 25,000 sequences; the median of “ln(normalized median fluorescence intensity)” is about 9.3, and the highest 2% start at about 10. This excerpt belongs to a sample that is enriched for the highest values.
# System: PF3D7_0420300 AP2 domain 1 (GST-tagged)
# Assay: gcPBM binding intensity (ln(normalized median fluorescence intensity)); higher = stronger DNA binding
# Summary of the method: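 GST-tagged P. falciparum DNA-binding domains, expressed in E. coli (about 25 μg on average), were applied for 1 h to an Agilent 4 × 180k array of primer-extended double-stranded 36-bp intergenic genomic probes plus negative controls. The binding buffer was 1× PBS with 1% milk, 0.2 mg/ml BSA, 0.5% salmon testes DNA and 0.03% Triton X-100. Bound protein was detected with Alexa488 anti-GST antibody and scanned at 488 nm. Binding intensity is the highest Masliner-normalised natural-log median intensity across replicate spots of either probe orientation.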
row,Sequence,gcPBM binding intensity (ln)
1,ATAAAAAAAGGACACACACACATATATTTATTTATA [CACACA_site7438],10.1
2,TATTTATTAAGACACACACACACACGCACAAAATAA [CACACA_site6254],10.2
3,CATACACCCATACATACACACATACATACACCCATA [CACACA_site5124],9.78
4,TAAAAAAAATAGCATACACACATATATACCTATATA [CACACA_site4535],9.72
5,ATATATATTTTATACGCATGTAATTATTATGTGGTC [TGCATGCA_site45],9.29
6,AAAAAAAAAAAAAAGACACACATATATATATATATA [CACACA_site633],9.15
7,AAATTTACAATACATTGTACATATTAATAATATTCC [XGTACX_site3646],9.17
8,CATGCAAAAAATTCCACACACACACCCACATATAAA [CACACA_site1229],9.92
9,AACACATACAAACACACACACAAAAAAAAAAAAAAA [CACACA_site393],9.78
10,TACACAAACAGACACACACACACACGCGCACAAAAA [CACACA_site7192],10.2
11,CCCACTAAAAAACACACACACACACCCATATATATA [CACACA_site6140],10.2
12,AGGAGACTTAAAAAAAGTACAAAAAAAAAAAAAAGC [XGTACX_site1576],9.65
13,TAAAAAAGAAAATATATACACACCAAAAAAAAAAAA [CACACA_site3146],9.66
14,TATATATATATATATACACACATATATATAAATATA [CACACA_site2035],9.2
15,CACAGATATATACATACACACATATATACACATATA [CACACA_site6323],9.72
16,TTTATATAATTTTAATGTACATATATATATATAAAT [XGTACX_site4381],8.98
17,TACACGCAGAAACACACACACACACCCATATATATA [CACACA_site637],10.3
18,CATAAATACAAATATACACACATATTTATATTTATA [CACACA_site7277],9.54
19,ATATAATGATGGAAAAGAAAAGAAATAAAAAAAAAA [CACACA_negctrl_site1170],9.21
20,TTTCGTAAAATGAAATGTACTCAAAAGTAAATATAA [XGTACX_site214],9.03
21,AAAAAACAAAAACACACACACACATATATATATATA [CACACA_site3654],10.2
22,TATAGTTCTTCTATTTGTACATATATTATTATTTAA [XGTACX_site895],9.26
23,TCTCATAGTAGACACACACACACACGCACATATATA [CACACA_site6916],10.4
24,ATTATGCACAGACACACACACACACTACTAAAAAAT [CACACA_site7252],10.1

row,Sequence,gcPBM binding intensity (ln)
1,ATATATATATAATTATATAAAATATATCATATGTTA [XGTACX_negctrl_site47],9.15
2,TATAATAGTTCATAGGTGCAATATAATAAATTTATA [GTGCAC_site9573],9.13
3,TAATGATTATATGACTGTACATTTGTAGGTATAATT [XGTACX_site3373],9.18
4,ATATATATATAATAAGTGCAAAAAAAAGAAAAAAAT,9.74
5,AATGAAAATAAATTAACACACAATTTTAATATTGTT [CACACA_site1306],9.32
6,ATTATGCACCAACACACACACACACTCCTAAAAAAT [CACACA_site8822],10.3
7,AACATACACATATACACACACACATATATACATATA [CACACA_site1093],10.2
8,CAATATAAAAAACACACACACAAACATATATTTATA [CACACA_site3703],10.1
9,ACTTGACACGGACACACACACATATATAAAAAAAAA [CACACA_site4576],9.87
10,ATTATGTGCCAATACACACACACATATATATATATA [CACACA_site468],9.9
11,ATATTATTATTAGTTTCACACATTTAATGAAACTAA [CACACA_site5677],9.03
12,TAAAAAAAAAAAAATACACACACACCGATATATATA [CACACA_site8498],10.2
13,TGAAAAAAGAAAAATACACACATATAACATAATATA [CACACA_site7126],9.83
14,TACACTTTTTATGAAGTGCATGTATAGCTCTTAAAA [GTGCAC_site9595],8.78
15,CATATAAATAGACACACACACACATATAAATAAATA [CACACA_site7156],10.3
16,AAGATAATTACGCACACACACACACGCCCACAACTA [CACACA_site7255],10.2
17,AAAAATAAAAATTGCACACTAAAAAATTACGCACGA [CACACA_site3418],9.59
18,CTCTTGTCATTTTGCACACACACATGTATAGGTTAT [CACACA_site3057],10.2
19,AAAAAAAAAAAAAACACACACACACCCAAATATATA [CACACA_site1169],10.1
20,AAAAATGTAAAGTGCGTGCACAAAATATTTGGAAAA,9.27
21,TATATATATATATATACACACACACTAATAAAAAAA [CACACA_site8426],10
22,TTTTTATGTAGAATTTTTTTATTTTTTCAAAATGGA [CACACA_negctrl_site166],8.69
23,CAGACGCACGTATTTGCACACATTGCCACGTAATTA [CACACA_site3349],9.42
24,ATTCATTTTATTTTTTCACACACACCGATATATATA [CACACA_site9097],10
